# Shown are actives, neighbours in structure and some others; about 3.2% of the full set was active somewhere.
# rCAG binder-1 = r(CAG) repeat RNA binding. TO-PRO-1 dye displacement fluorescence. inhibition, % at 3 µM. 370,000 tested, 1.3% active. AID 651821;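 active = inhibition above the plate cutoff, the mean of all test compounds on that plate plus 3 SD, cut at about 35% in these data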;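 note: 0% = DMSO alone and 100% = 100 µM mitoxantrone as full dye displacement; higher means more dye released from RNA so lower well fluorescence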
# sPLA2-III inh = Inhibits HGIII-sPLA2 liposome hydrolysis, primary screen. 370,000 tested, 0.56% active. QFRET BODIPY PC-A2 liposome hydrolysis, fluorescence. Q9NZ20. inhibition, % at 12.2 µM;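 active = inhibition above mean plus 3 SD of compounds lying within the high and low control bounds, cut at about 19% in these data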;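 note: 0% = median of test compound wells and 100% = no enzyme DMSO wells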
# Target sequence (Q9NZ20 whole entry, looked up): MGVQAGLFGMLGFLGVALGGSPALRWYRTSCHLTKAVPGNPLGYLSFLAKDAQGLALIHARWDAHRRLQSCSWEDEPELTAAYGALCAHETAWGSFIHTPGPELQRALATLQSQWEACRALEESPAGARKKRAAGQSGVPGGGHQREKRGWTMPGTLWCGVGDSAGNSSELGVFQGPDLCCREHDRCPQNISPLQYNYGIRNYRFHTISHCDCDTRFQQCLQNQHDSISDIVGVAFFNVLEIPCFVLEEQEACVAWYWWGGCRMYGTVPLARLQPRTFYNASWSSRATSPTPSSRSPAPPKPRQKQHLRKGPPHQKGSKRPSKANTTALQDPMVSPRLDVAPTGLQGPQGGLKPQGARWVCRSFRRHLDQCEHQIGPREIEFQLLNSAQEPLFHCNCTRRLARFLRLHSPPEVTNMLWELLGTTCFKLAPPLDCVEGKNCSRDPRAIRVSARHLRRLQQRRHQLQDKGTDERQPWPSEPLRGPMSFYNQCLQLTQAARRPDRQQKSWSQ
# bovine MsrA act = activates bovine MsrA enzyme. 360,000 tested, 0.3% active. activation, % at 10.6 µM. purified bovine MsrA, absorbance read-out. AID 602163; in the data active = activation above about 7.5%;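 note: 0% = vehicle and 100% = reference activator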
# PG9 binder = binds the HIV-1 gp120 antibody PG9; TR-FRET gp120-PG9 antibody binding; inhibition, % at 6.7 µM; 360,000 tested, 0.43% active; in the data active = inhibition above about 8.5%
# MsrA inh = inhibitors of bovine MsrA. purified bovine MsrA, absorbance read-out. inhibition, % at 15.5 µM. 360,000 tested, 0.75% active; in the data active = inhibition above about 4.5%;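 note: 0% = vehicle wells with enzyme and 100% = reference inhibitor wells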
# rCAG bind conf = r(CAG) RNA repeat binding, confirmation | AID 652065 | TO-PRO-1 dye displacement fluorescence | shares compounds with rCAG binder-1 | inhibition, % at 3 µM | 4,300 tested, 70% active;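 active = inhibition above a per-plate cutoff, the mean inhibition of sample wells plus 3 SD, cut at about 35% in these data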;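 note: loss of TO-PRO-1 fluorescence as compound displaces dye from 1x1 AA loop RNA; 0% = DMSO only wells and 100% = 100 µM mitoxantrone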
# DNA CAG counter = counter-screen for rCAG RNA binders: DNA CAG dye complex inhibitors. shares compounds with rCAG binder-1. d(CAG) DNA oligo TO-PRO-1 dye displacement, fluorescence. 4,300 tested, 94% active. inhibition, % at 3 µM;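 active = inhibition above its plate's cutoff, the mean test-well inhibition plus 3 SD, cut at about 4.8% in these data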;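 note: 0% = DNA dye mix with DMSO and 100% = 100 µM mitoxantrone; hits displace the dye from DNA and so lower well fluorescence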
# dCAG dye DR = disrupts DNA CAG TO-PRO-1 complex in dose response; DNA CAG/GTC duplex TO-PRO-1 dye displacement fluorescence; IC50, µM; 250 tested, 20% active; AID 686960; shares compounds with rCAG binder-1; in the data active = IC50 below about 10 µM
# dCAG DNA bind = counter-screen for rCAG binders: DNA CAG TO-PRO-1 complex inhibitors, late stage; d(CAG) DNA duplex TO-PRO-1 dye displacement, fluorescence; 30 tested, 80% active; shares compounds with rCAG binder-1; AID 720649; IC50, µM
# rCAG binder-2 = binds r(CAG) RNA repeats in late stage dose response; IC50, µM; AID 720651; r(CAG) RNA TO-PRO-1 dye displacement, fluorescence; 30 tested, 100% active; shares compounds with rCAG binder-1
# * = called active by the depositor; i = inactive; · = not tested or not shown. Unless noted, the rule behind the calls is not given here.
SMILES,rCAG binder-1,sPLA2-III inh,bovine MsrA act,PG9 binder,MsrA inh,rCAG bind conf,DNA CAG counter,others
Nc1[nH]c(C(=O)c2ccccc2)c(-c2ccc3ccccc3c2)c1C(=O)NCCc1ccc(Cl)cc1,·,17,·,·,·,·,·,
O=S1(=O)c2c(cccc2N2CC[C@@H](O)C2)O[C@H]2CCN1C2,0,0,·,·,·,·,·,
COc1cccc(/C=C2\CC3(OC(=O)c4ccc(F)cc4)CCCN2C3)c1 (stereo not given),1,-8,·,·,·,·,·,
Cc1cc(NS(=O)(=O)c2ccc(NC(=O)Cc3ccc(Cl)c(F)c3)cc2)no1,22,-22,·,·,·,·,·,
CCc1cccc(OCC(=O)Nc2ccc(S(=O)(=O)Nc3onc(C)c3C)cc2)c1,37*,-23,-4,-1,0,31,7.1*,
CCn1nc(NS(=O)(=O)c2ccc(NC(C)=O)cc2)c2cc3cccc(C)c3nc21,39*,-12,-3,-1,3,19,4,
COc1cc(/C=C/c2ccc3cccc(O)c3n2)c(Br)cc1O,48*,-27,-2,-1,1,45*,21*,
CC(/C=C1\SC(=S)N(NS(=O)(=O)c2ccc(C)cc2)C1=O)=C\c1ccccc1,62*,2,-3,-2,1,87*,60*,
O=C(Nc1cccnc1)c1cc(-c2ccc(Cl)c(Cl)c2)on1,2,-6,0,-1,0,·,·,
CCOC(=O)[C@]12CCCC3=C1N(CCC3)C(=O)[C@@H](CC(=O)N1CCN(C(=O)C3CC3)CC1)C2,-2,10,·,·,·,·,·,
O=C1CCC[C@H]2C[C@H](NCc3cccc(F)c3)CC[C@]23CCCN13,·,12,·,·,·,·,·,
O=C(O)CCCC(=O)NNc1nc(-c2ccccc2)c2cc(Cl)ccc2n1,3,-1,-2,1,-1,·,·,
CCCCC[C@@H]1C=C(C(=O)O)[C@H](c2ccc(OC)c(OC)c2)N1S(=O)(=O)c1ccc(C)cc1,50*,-14,-4,-1,0,44*,14*,
C#CCN1C(=O)S/C(=C\c2ccc(-c3ccc(C(=O)O)cc3C)o2)C1=O,48*,-12,-4,-4,2,43*,16*,
Cc1ccc(S(=O)(=O)Nc2nc(C)c(C(=O)NN)s2)cc1,58*,-11,-6,4,2,11,3,
O=C(NC1CCCCN(Cc2ccc(Cl)cc2)C1=O)C(c1ccccc1)c1ccccc1 (stereo not given),9,-8,·,·,·,·,·,
Cc1ccc([C@H]2C(C(=O)O)=CC[C@@H](c3ccc(Cl)cc3)N2S(=O)(=O)c2ccc(C)cc2)cc1,80*,-30,0,0,1,80*,47*,
COc1ccc(NS(=O)(=O)c2ccc(NC(=S)NC(=O)/C=C/c3ccccc3)cc2)nn1,40*,-10,-3,0,0,51*,17*,
Cc1ccc(-c2nc3ccc(Cl)cn3c2Cc2cccc(Cl)c2)cc1,59*,-42,-3,-1,1,42*,10*,
CCOC(=O)c1c(N2C(=O)Nc3ccccc3N2O)sc2c1CCCC2,38*,-5,-10,-3,1,30,6.7*,
Cc1ccc(S(=O)(=O)Nc2ccc(Br)cc2C(NCC(=O)O)c2ccccc2)cc1 (stereo not given),73*,-48,-11,-1,0,75*,26*,dCAG dye DR=i
O=[N+]([O-])c1ccc2nc(NS(=O)(=O)c3ccc(Cl)cc3)sc2c1,72*,-30,1,2,3,76*,28*,
CCCCCCCCNC(=O)C1CSCCS(=O)(=O)N1Cc1ccc(OC)cc1 (stereo not given),1,3,·,·,·,·,·,
CCOC(=O)[C@@]12CN(C(=O)OC(C)(C)C)CC=C1N(Cc1ccc(OC)cc1)C(=O)[C@H]2CC(=O)N1CCSCC1,-1,0,·,·,·,·,·,
CN(CCOC(=O)c1cc2ccccc2o1)C1CN(Cc2cn(Cc3ccccc3C(F)(F)F)nn2)S(=O)(=O)C1 (stereo not given),6,1,·,·,·,·,·,
SMILES,rCAG binder-1,sPLA2-III inh,bovine MsrA act,PG9 binder,MsrA inh,rCAG bind conf,DNA CAG counter,others
O=S1(=O)c2ccc(N3CCSCC3)cc2Oc2ccccc2CN1Cc1cn(Cc2cccc(C(F)(F)F)c2)nn1,13,-4,·,·,·,·,·,
COc1ccc(NC(=O)CSc2nc(-c3ccco3)nc3cc(=O)[nH]n23)cc1Cl,54*,-11,-3,-2,2,36*,14*,
COC(=O)c1ccc(C2/C(=C(\O)c3ccc4c(c3)OCCO4)C(=O)C(=O)N2CCCN2CCOCC2)cc1 (stereo not given),7,2,2,0,1,·,·,
C[C@H]1CN([C@@H](C)CO)C(=O)CCCn2nncc2CO[C@H]1CN(C)S(=O)(=O)c1ccc(Oc2ccccc2)nc1,4,-4,4,0,-1,·,·,
CSc1nsc2nc(=O)c(/C=C3\C(C)=Nc4ccc(C)cc43)c(N)n12,66*,-24,-3,0,1,46*,12*,
COc1cc2[nH]c(=S)nc(NC3CCCCCC3)c2cc1OC,12,3,-6,-2,2,·,·,
COc1ccccc1CCn1cnc(-c2ccc(Br)cc2)c1CC(C)C,0,-9,·,-1,0,·,·,
Cc1cccc(NC(=O)CN2C(=O)S/C(=C\c3ccc(O)c([N+](=O)[O-])c3)C2=O)c1,83*,-4,-3,-1,4,57*,20*,
Cc1cccc(C(=O)N=c2c(C#N)cc3c(=O)n4cccc(C)c4nc3n2Cc2ccco2)c1,47*,-7,-3,0,1,38*,18*,
N#CC(=C(O)CN1CCN(c2ccccc2F)CC1)c1nc(-c2ccccc2)cs1,51*,-4,-7,0,3,51*,18*,
Cc1ccc(NC(=O)c2ccccc2NS(=O)(=O)c2ccc(Cl)s2)cc1S(=O)(=O)N1CCOCC1,87*,-96,-3,-1,0,90*,69*,
COC(=O)[C@H](C(C)C)N1Cc2nnn(Cc3ccc(C)cc3)c2-c2ccccc2S1(=O)=O,2,-12,·,·,·,·,·,
CCC(NC(=O)CCc1c(C)c2cc3c(-c4ccccc4)coc3cc2oc1=O)C(=O)O (stereo not given),37*,-12,-2,1,2,42*,9.4*,
